# Experiments:
# Settings in all cases: concentration: 1 μM, replicates: in singlicate; n = 1
# [1] = system: TNNI3K
# [2] = system: T1, TRKA
# T1 construct: gene NTRK1
# [3] = system: TRKB
# [4] = system: T2, TRKC
# T2 construct: gene NTRK3
# [5] = system: TRPM6
# [6] = system: TSSK1B
# [7] = system: TSSK3
# [8] = system: TTK
# [9] = system: TXK
# [10] = system: TYK2(JH1domain-catalytic)
# 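Note: KINOMEscan kinase panel screen.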
Compound,%Inh [1],%Inh [2],%Inh [3],%Inh [4],%Inh [5],%Inh [6],%Inh [7],%Inh [8],%Inh [9],%Inh [10]
CSc1ccc(NC2=C(c3ccc(Cl)cc3)C(=O)NC2=O)cc1 [SB-317658],2%,5%,0%,0%,0%,3%,0%,6%,23%,0%
COc1cc(Nc2nccc(N3CCC(NC(=O)Nc4ccc5c(c4)OCO5)C3)n2)cc(OC)c1OC (stereo not shown) [GSK1379766],0%,57%,43%,73%,47%,8%,9%,0%,38%,38%
COc1cccc(-c2nc(-c3ccccc3)[nH]c2-c2ccncc2)c1 [SB-610250],0%,0%,0%,22%,10%,10%,4%,16%,14%,18%
CNc1nccc(-c2ccc3c(N)n[nH]c3c2)n1 [GSK2206003],0%,52%,23%,3%,0%,0%,21%,37%,11%,46%
CCn1cnc2c(NCc3ccccc3)ncnc21 [SKF-96418],0%,0%,0%,11%,15%,0%,0%,16%,2%,0%
COc1ccc(C2=C(Nc3cccc(O)c3)C(=O)NC2=O)cc1 [SB-390766],27%,0%,41%,51%,30%,8%,12%,0%,8%,25%
COc1ccc(NC(=O)c2ccoc2)cc1-c1ccc(C(=O)NCC2CC2)cc1 [GW810437],1%,15%,26%,21%,0%,0%,32%,0%,0%,61%
COc1cc(Nc2ccnc3cc(-c4ccncc4)ccc23)cc(OC)c1OC.Cl [GW494610],14%,38%,7%,37%,16%,0%,22%,0%,92.8%,17%
CCNc1nccc(-c2c(-c3ccc(F)cc3)ncn2C2CCN(C)CC2)n1,0%,0%,0%,0%,0%,0%,0%,7%,0%,0%
Cc1cccc(Nc2nc(NCCN)ncc2C(N)=O)c1 [GSK1292139],0%,72%,57%,43%,44%,38%,55%,36%,11%,44%
Cc1ccc(Nc2ccnc(Nc3ccc(C)c(F)c3)n2)cc1O.Cl [GW582868],0%,0%,50%,35%,0%,11%,8%,0%,12%,31%
CN1CCN(Cc2ccc(NC(=O)Nc3ccc(N(C)c4ccnc(Nc5ccc(CS(C)(=O)=O)cc5)n4)cc3)cc2)CC1.Cl [GW827654],46%,91.4%,92%,92.5%,0%,0%,47%,28%,85%,97.9%
O=C(Nc1c(F)cccc1F)c1cc(C(=O)c2ccccc2F)c[nH]1 [GSK1326180],0%,27%,0%,12%,0%,0%,24%,6%,0%,0%
COC(=O)Nc1nc2ccc(Oc3ccc(NC(=O)Nc4cc(C(F)(F)F)ccc4F)cc3)cc2[nH]1.Cl [GW654607],92.4%,100%,94.8%,98.9%,26%,100%,6%,17%,0%,8%
CC(C)(C)c1ccc(C(=O)Nc2cn3cc(-n4ccnc4)ccc3n2)cc1,2%,0%,0%,0%,0%,0%,0%,1%,0%,22%
CC(=O)Nc1cn2nc(Oc3cccc(NC(=O)c4cccc(C(F)(F)F)c4)c3)ccc2n1,97%,0%,0%,0%,0%,8%,0%,29%,61%,0%
